Holding throughout (assay): DAPPL (digital affinity profiling via proximity ligation, sequencing); 10 mM Tris-HCl pH 7.5, 50 mM NaCl, 1 mM DTT, 4% glycerol, room temperature, 30 min; GST-TFs on glutathione beads, 16-mer random dsDNA library, 0.1% formaldehyde crosslink after washing; high values mean tight binding
Experiment [1] has as its target T1, FEV (Homo sapiens, UniProt Q99581 1-238).
T1 sequence: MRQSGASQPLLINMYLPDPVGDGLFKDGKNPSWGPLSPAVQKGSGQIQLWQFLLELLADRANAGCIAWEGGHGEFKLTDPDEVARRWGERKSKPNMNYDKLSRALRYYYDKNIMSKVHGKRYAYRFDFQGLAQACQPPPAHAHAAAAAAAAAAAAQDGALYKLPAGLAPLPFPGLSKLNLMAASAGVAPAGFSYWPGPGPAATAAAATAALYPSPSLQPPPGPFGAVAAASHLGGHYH
Particulars: protein: recombinant; tags: N-terminal GST; dsDNA, one strand shown. In short, it runs like this:
(§1)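 Sequencing on an Illumina NextSeq500 followed washing, crosslinking with 0.1% formaldehyde, proximity ligation (BsaI/T4 ligase, 1 h, 37 °C) and PCR amplification of pools that had been incubated for 30 min at room temperature with 200 nmole of a random double-stranded 16-mer DNA library in Tris/NaCl/DTT/glycerol buffer. Each pool held DNA-barcoded human transcription factors, expressed in yeast as GST fusions and captured on glutathione beads, plus a tag-only sample. Binding signal is a hexamer's read frequency for a factor divided by its frequency in the tag-only sample.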

Experiment [2] concerns the target ETV5 (Homo sapiens, UniProt P41161 1-510). Particulars: protein: recombinant; tags: N-terminal GST; dsDNA, one strand shown. In short, it runs like this:
as §1

The target in experiment [3] is HSF1 (Homo sapiens, UniProt Q00613 1-529). The following applies: protein: recombinant; tags: N-terminal GST; chain copies: 3; dsDNA, one strand shown. In short, it runs like this:
as §1

The target of experiment [4] is T2, SPIC (Homo sapiens, UniProt Q8N5J4 1-248).
T2 sequence: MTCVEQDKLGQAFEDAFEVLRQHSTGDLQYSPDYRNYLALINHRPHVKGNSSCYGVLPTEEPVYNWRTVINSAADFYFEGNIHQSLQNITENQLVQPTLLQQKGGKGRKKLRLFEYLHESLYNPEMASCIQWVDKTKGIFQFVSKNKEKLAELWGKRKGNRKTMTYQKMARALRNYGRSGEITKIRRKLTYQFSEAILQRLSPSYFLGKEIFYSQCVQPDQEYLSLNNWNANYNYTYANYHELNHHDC
Particulars: protein: recombinant; tags: N-terminal GST; dsDNA, one strand shown. In short, it runs like this: as §1

Experiment [5] has as its target ELF4 (Homo sapiens, UniProt Q99607 1-663). The following applies: protein: recombinant; tags: N-terminal GST; dsDNA, one strand shown. In short, it runs like this:
as §1

For experiment [6], the target named is T3, ELK4 (Homo sapiens, UniProt P28324-2 1-405).
T3 sequence: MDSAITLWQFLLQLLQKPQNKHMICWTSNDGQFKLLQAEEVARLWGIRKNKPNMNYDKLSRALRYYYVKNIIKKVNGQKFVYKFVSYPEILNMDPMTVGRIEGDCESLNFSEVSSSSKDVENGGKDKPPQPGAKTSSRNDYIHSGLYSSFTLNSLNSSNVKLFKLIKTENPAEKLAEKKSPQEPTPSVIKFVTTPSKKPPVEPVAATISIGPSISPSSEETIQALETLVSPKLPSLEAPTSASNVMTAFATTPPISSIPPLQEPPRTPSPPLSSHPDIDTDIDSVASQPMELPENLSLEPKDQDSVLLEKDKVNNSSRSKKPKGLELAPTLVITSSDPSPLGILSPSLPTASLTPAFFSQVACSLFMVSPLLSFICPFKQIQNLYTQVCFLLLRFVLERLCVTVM
Particulars: protein: recombinant; tags: N-terminal GST; dsDNA, one strand shown. Put shortly:
as §1

Experiment [7] has as its target T4, ETV2 (Homo sapiens, UniProt O00321 1-342).
T4 sequence: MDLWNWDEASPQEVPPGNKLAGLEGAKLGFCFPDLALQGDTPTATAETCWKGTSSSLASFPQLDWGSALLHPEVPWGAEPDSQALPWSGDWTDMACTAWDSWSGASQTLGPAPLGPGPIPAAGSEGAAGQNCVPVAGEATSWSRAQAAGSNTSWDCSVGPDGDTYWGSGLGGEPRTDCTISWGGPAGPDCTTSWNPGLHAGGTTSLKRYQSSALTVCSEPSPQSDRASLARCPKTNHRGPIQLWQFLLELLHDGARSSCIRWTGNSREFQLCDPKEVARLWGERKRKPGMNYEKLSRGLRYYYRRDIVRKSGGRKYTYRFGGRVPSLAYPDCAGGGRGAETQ
The following applies: protein: recombinant; tags: N-terminal GST; dsDNA, one strand shown. In short, it runs like this: as §1

In experiment [8] the target is T5, ELF3 (Homo sapiens, UniProt P78545 1-371).
T5 sequence: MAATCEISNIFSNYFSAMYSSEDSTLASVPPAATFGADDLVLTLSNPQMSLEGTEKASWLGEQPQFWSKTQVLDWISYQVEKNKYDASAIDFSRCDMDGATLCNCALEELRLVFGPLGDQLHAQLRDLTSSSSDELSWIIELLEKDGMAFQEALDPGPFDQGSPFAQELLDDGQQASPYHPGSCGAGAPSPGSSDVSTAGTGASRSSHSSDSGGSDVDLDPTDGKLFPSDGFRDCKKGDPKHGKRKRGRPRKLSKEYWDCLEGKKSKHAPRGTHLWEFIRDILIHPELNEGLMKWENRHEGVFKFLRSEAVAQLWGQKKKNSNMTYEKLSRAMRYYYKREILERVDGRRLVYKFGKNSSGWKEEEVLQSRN
The following applies: protein: recombinant; tags: N-terminal GST; dsDNA, one strand shown. In short, it runs like this:
as §1

Experiment [9] addresses CRX (Homo sapiens, UniProt O43186 1-299). Particulars: protein: recombinant; tags: N-terminal GST; dsDNA, one strand shown. Put shortly: as §1
Experiment [10] addresses ETV1 (Homo sapiens, UniProt P50549 1-477). Particulars: protein: recombinant; tags: N-terminal GST; dsDNA, one strand shown. Put shortly:
as §1

In experiment [11] the target is T6, ERF (Homo sapiens, UniProt P50548 1-548).
T6 sequence: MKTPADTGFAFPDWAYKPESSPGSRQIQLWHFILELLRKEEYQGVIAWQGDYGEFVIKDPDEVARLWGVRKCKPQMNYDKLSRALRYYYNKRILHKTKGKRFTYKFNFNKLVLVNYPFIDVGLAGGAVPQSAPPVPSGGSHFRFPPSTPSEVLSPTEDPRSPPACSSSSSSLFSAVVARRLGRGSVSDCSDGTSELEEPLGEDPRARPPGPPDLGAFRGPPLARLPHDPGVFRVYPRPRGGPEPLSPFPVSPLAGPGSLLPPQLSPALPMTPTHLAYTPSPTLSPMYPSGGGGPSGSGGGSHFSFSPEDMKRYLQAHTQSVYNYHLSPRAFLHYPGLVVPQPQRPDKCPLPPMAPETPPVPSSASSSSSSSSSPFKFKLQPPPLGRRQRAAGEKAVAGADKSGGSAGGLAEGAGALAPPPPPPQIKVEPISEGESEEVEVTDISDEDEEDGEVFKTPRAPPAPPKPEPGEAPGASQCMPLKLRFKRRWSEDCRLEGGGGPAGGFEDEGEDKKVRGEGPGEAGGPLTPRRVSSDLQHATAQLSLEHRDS
The following applies: protein: recombinant; tags: N-terminal GST; dsDNA, one strand shown. In short, it runs like this: as §1

For experiment [12], the target named is T7, ETV3L (Homo sapiens, UniProt Q6ZN32 1-361).
T7 sequence: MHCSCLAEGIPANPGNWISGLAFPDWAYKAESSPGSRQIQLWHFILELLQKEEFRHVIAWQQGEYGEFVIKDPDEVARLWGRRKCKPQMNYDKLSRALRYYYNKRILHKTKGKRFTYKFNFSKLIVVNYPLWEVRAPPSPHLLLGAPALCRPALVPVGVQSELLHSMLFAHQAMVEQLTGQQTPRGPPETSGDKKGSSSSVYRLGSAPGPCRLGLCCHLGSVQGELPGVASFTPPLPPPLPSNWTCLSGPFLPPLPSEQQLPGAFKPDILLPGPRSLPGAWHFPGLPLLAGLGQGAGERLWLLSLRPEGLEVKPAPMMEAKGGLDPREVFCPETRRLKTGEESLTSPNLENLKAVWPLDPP
The following applies: protein: recombinant; tags: N-terminal GST; dsDNA, one strand shown. Put shortly:
as §1

The target of experiment [13] is T8, ETS2 (Homo sapiens, UniProt P15036 1-469).
T8 sequence: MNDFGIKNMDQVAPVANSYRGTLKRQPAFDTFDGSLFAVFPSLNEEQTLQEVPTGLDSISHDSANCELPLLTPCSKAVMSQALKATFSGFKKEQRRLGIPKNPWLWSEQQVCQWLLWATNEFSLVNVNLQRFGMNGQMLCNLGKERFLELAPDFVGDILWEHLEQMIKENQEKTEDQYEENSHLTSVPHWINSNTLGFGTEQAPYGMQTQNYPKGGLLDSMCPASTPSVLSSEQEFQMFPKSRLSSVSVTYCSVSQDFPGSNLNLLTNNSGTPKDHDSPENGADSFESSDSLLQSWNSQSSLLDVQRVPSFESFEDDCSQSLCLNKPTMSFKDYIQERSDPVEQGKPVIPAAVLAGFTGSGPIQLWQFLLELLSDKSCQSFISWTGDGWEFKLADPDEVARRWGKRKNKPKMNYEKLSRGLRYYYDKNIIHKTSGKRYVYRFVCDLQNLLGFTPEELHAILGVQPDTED
Particulars: protein: recombinant; tags: N-terminal GST; dsDNA, one strand shown. Put shortly:
as §1

Experiment [14] addresses T9, SPDEF (Homo sapiens, UniProt O95238 1-335).
T9 sequence: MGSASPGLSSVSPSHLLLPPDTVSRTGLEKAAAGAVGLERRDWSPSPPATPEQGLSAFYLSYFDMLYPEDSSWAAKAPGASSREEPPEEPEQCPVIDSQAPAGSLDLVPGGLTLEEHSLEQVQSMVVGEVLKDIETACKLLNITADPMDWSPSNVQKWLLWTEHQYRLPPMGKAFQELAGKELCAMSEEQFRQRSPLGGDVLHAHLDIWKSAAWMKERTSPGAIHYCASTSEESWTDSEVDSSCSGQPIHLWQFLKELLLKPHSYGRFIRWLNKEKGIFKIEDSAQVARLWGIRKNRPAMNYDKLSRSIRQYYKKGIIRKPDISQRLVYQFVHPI
The following applies: protein: recombinant; tags: N-terminal GST; dsDNA, one strand shown. In short, it runs like this:
as §1

Experiment [15] has as its target T10, ETV7 (Homo sapiens, UniProt Q9Y603 1-341).
T10 sequence: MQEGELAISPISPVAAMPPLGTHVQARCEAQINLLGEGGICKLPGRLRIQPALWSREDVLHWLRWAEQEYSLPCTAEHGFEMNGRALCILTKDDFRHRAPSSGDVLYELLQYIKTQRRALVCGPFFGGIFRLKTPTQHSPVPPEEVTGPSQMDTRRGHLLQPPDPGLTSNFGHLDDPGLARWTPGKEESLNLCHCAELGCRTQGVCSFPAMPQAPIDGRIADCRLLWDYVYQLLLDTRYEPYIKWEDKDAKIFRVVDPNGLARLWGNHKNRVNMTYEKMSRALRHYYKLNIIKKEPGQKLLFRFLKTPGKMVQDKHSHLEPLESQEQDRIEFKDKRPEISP
The following applies: protein: recombinant; tags: N-terminal GST; dsDNA, one strand shown. Put shortly: as §1

Experiment [16] deals with T11, ELF5 (Homo sapiens, UniProt Q9UKW6-2 1-255).
T11 sequence: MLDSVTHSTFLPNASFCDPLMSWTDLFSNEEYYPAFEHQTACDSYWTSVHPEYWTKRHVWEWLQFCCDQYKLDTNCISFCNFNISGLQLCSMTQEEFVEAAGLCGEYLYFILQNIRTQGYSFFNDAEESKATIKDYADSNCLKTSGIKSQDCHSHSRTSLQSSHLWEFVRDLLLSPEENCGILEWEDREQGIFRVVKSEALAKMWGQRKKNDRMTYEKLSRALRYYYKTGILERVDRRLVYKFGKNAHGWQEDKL
Particulars: protein: recombinant; tags: N-terminal GST; dsDNA, one strand shown. In short, it runs like this:
as §1

Experiment [17] concerns the target T12, ETV3 (Homo sapiens, UniProt P41162-2 1-143).
T12 sequence: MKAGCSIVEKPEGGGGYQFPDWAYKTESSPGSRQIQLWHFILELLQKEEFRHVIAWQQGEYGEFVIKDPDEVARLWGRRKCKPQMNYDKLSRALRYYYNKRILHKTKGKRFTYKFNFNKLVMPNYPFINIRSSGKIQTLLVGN
Particulars: protein: recombinant; tags: N-terminal GST; dsDNA, one strand shown. In short, it runs like this:
as §1

Experiment [18] has as its target ETV6 (Homo sapiens, UniProt P41212 1-452). The following applies: protein: recombinant; tags: N-terminal GST; dsDNA, one strand shown. Put shortly:
as §1

ELF4, sequence (Q99607 whole entry): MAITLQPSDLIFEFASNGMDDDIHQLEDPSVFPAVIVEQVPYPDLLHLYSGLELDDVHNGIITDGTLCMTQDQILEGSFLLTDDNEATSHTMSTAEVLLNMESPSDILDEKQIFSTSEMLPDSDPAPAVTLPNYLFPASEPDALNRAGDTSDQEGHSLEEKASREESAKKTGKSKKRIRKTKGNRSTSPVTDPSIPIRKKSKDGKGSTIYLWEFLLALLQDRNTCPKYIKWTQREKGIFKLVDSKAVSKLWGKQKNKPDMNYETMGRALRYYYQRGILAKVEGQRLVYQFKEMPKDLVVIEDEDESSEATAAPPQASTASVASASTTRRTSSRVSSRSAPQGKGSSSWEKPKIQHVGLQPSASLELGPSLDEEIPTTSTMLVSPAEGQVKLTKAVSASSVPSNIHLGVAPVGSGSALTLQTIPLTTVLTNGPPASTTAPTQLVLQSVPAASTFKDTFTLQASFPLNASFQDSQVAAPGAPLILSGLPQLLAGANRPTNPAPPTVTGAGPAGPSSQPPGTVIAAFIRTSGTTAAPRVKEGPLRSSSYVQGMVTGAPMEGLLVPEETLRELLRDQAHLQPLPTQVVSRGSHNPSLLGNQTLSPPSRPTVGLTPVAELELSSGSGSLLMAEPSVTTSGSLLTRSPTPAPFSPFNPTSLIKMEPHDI
CRX, sequence (O43186 whole entry): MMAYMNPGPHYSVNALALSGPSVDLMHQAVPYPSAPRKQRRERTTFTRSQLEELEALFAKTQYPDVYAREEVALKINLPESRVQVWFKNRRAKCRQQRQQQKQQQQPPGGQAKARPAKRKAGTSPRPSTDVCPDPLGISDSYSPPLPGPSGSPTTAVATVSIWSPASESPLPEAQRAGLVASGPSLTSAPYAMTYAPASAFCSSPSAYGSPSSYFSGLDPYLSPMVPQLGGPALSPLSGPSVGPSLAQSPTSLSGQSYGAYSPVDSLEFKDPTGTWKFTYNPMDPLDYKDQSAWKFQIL
HSF1, sequence (Q00613 whole entry): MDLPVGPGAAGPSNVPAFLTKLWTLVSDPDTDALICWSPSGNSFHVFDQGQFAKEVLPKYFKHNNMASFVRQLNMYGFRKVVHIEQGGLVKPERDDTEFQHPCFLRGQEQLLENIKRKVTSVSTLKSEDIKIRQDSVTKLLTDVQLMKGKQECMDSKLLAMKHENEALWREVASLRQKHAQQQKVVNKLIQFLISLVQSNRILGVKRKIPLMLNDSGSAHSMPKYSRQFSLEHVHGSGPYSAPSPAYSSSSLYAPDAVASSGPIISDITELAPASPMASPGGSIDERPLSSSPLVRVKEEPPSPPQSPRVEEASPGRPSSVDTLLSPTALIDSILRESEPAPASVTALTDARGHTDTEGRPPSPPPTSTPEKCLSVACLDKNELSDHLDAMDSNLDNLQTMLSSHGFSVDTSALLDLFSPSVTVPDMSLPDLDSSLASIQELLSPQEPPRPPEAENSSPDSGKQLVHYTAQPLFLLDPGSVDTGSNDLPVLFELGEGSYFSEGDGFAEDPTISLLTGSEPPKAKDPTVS
ETV1, sequence (P50549 whole entry): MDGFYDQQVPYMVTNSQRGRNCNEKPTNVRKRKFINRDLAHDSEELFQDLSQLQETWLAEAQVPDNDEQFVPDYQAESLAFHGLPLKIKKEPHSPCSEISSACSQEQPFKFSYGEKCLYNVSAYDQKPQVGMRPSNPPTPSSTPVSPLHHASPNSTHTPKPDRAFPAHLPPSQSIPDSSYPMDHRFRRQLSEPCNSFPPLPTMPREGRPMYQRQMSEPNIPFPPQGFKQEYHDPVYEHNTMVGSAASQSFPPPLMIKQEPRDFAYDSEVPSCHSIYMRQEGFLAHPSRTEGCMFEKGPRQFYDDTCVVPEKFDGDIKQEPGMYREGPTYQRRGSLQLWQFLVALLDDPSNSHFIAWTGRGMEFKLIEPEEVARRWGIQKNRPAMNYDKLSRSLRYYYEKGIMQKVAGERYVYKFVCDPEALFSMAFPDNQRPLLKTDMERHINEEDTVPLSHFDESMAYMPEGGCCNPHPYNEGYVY
ETV5, sequence (P41161 whole entry): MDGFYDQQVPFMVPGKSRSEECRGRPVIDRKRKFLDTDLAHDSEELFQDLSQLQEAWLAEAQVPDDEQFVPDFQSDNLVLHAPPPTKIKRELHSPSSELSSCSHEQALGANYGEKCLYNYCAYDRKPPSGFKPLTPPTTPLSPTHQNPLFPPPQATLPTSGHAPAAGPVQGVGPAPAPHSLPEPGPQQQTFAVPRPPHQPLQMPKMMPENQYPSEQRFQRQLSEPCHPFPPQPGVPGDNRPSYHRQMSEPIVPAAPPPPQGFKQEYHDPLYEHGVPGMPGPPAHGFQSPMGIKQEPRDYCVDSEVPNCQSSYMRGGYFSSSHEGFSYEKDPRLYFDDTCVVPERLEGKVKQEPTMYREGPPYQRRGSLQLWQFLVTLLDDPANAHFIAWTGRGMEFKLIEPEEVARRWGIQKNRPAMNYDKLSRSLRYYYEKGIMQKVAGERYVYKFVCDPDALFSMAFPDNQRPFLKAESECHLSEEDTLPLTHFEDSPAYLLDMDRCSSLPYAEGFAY
ETV6, sequence (P41212 whole entry): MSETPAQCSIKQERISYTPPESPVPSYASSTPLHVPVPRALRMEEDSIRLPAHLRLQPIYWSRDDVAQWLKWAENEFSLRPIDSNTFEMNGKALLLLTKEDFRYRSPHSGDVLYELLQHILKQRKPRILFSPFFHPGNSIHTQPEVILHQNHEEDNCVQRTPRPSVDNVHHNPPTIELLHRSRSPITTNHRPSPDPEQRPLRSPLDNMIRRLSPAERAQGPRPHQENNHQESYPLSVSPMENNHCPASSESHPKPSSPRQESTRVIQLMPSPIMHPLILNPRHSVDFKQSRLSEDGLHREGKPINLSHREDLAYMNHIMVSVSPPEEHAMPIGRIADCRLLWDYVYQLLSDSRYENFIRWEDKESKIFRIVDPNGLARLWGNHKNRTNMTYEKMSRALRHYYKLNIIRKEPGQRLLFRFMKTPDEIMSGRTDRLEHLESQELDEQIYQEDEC

Regarding CGTATT, the binding signal is 1.07 fold enrichment (6-mer frequency, TF over GST control) in [1]; 1.2 fold enrichment (6-mer frequency, TF over GST control) in experiment [2]; 1.21 fold enrichment (6-mer frequency, TF over GST control) in experiment [3]; 1.22 fold enrichment (6-mer frequency, TF over GST control) in [4]; 1.16 fold enrichment (6-mer frequency, TF over GST control) in experiment [5]; 1.18 fold enrichment (6-mer frequency, TF over GST control) in [6]. Further, the binding signal in experiment [7] is 1.38 fold enrichment (6-mer frequency, TF over GST control); in experiment [8] it was 1.04 fold enrichment (6-mer frequency, TF over GST control); in [9], 1.46 fold enrichment (6-mer frequency, TF over GST control); in experiment [10], 1.22 fold enrichment (6-mer frequency, TF over GST control); in experiment [11], 1.08 fold enrichment (6-mer frequency, TF over GST control); in experiment [12] it was 1.09 fold enrichment (6-mer frequency, TF over GST control). Besides, the binding signal was 1.18 fold enrichment (6-mer frequency, TF over GST control) in [13]; 1.16 fold enrichment (6-mer frequency, TF over GST control) in experiment [14]; 1.07 fold enrichment (6-mer frequency, TF over GST control) in experiment [15]; 1.14 fold enrichment (6-mer frequency, TF over GST control) in [16]; 1.16 fold enrichment (6-mer frequency, TF over GST control) in [17]; 1.22 fold enrichment (6-mer frequency, TF over GST control) in experiment [18].

For the origin of these results see article PMC7862700, “An all-to-all approach to the identification of sequence-specific readers for epigenetic DNA modifications on cytosine”.
